Measured values from PubChem BioAssay (NCI).
This is part of a sample that, as a whole, favours compounds with a hit. Of some 79,000 tested, about 15% had one in any assay. Active and inactive are the calls of the source. No stated cut-off is given here; in the data, active means growth inhibition above about 70%; inactive means the rest.

Assay: NCI Yeast Anticancer Drug Screen. Data for the sgs1 mgt1 strain (AID 161);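 further: 0% = growth of cultures given vehicle only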
Conditions: S. cerevisiae sgs1 mgt1 strain, hits give high values; at 50.0 µM unless noted
Method in brief: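 Yeast cells carrying a defined DNA-repair defect were exposed to test compounds. Growth inhibition was measured relative to vehicle-treated controls.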

Structure (SMILES)	growth inhibition
CC(=O)Nc1ccc(S(=O)(=O)O)c(OC(C)=O)c1	9.85% (inactive)
CN(C)CCN1CC2Cc3ccccc3C1c1ccccc12 (stereo not given)	-3.5% (inactive)
COc1cc(/C=N/NC(=O)c2ccccc2NC(=O)c2ccccc2)ccc1O	20.1% (inactive)
NC(=S)Cc1ccncc1	3.45% (inactive)
COc1ccc2nc3cc(Cl)ccc3c(SCC(=O)Nc3ccccc3-c3ccccc3NC(=O)CSc3c4ccc(Cl)cc4nc4ccc(OC)cc34)c2c1	-3.05% (inactive)
COC1C(CO)OC(O)C(O)C1O (stereo not given)	-5.2% (inactive)
CCNC(=O)Nc1cccc(C)n1	22.8% (inactive)
CCCCCCCCCCCCC(C)O (stereo not given)	-18.8% (inactive)
COc1ccc(C2=Nc3c(nc(OC)[nH]c3=O)NC(c3ccccc3)C2)cc1 (stereo not given)	-10.5% (inactive)
CO[C@@H]1C2=CC=CC=C[C@H]2n2c(=O)n(-c3ccccc3)c(=O)n21	18.4% (inactive)
CC1(C)OCC2OC3(c4nc(C#N)c(N)o4)OC(C)(C)OC3C2O1 (stereo not given)	-48% (inactive)
O=C1C2CCC2C(=O)N1c1ccc2ccccc2c1 (stereo not given)	0.35% (inactive)
CC1(C)C2(Cl)C(Cl)=C(Cl)C13C(Cl)(c1ccc([N+](=O)[O-])cc1C1(Cl)C(Cl)(Cl)C4(Cl)C(Cl)=C(Cl)C13C4(C)C)C2(Cl)Cl (stereo not given)	-27.9% (inactive)
CCCCCCCCCCCCCCCCNC(=O)C(=O)/C=C(\O)c1ccc(C)cc1	18.8% (inactive)
NS(=O)(=O)c1ccc(N=Nc2ncccc2O)cc1	-12.3% (inactive)
O=C(O)C1(F)CC1(c1ccccc1)c1ccccc1 (stereo not given)	14.5% (inactive)
CCCCCCCCCCCC[N+](C)(C)C(C)Cc1ccccc1 (stereo not given)	89.8% (active)
CCOC(OCC)N1C(=O)C2(C(OCC)OCC)CC3C(OC(=O)N3N)c3cccc1c32 (stereo not given)	-7.45% (inactive)
CCCCCC(=O)NNC(=O)CCCCC	7.2% (inactive)
COc1cc(C(=O)O)cc(I)c1OC	3.95% (inactive)

Structure (SMILES)	growth inhibition
CN(Cc1ccc2nc(N)nc(N)c2c1)c1ccc(C(=O)NC(CCC(=O)O)C(=O)O)cc1 (stereo not given)	77.8% (active)
COc1ccc(OC(C)C(=O)O)c2c(=O)ccccc12 (stereo not given)	-5.2% (inactive)
O=P1(NC23CC4CC(CC(C4)C2)C3)OC(CCl)=NC1c1ccc(C2N=C(CCl)OP2(=O)NC23CC4CC(CC(C4)C2)C3)cc1 (stereo not given)	-34.3% (inactive)
CCCCC/C(=N\c1nc[nH]c1C(N)=O)OCC	-37.9% (inactive)
CC(C)c1ccc(/C(C(=O)O)=C(\O)C(=O)O)cc1	-15.4% (inactive)
O=C1CC(c2ccccc2)N1c1ccccc1 (stereo not given)	-11.3% (inactive)
C=C(C)C(C(=O)OCC)C(=O)OCC	7.4% (inactive)
CO/C(=N\N=C\c1ccc(Cl)cc1Cl)c1ccncc1	-53% (inactive)
COc1ccc2[nH]c3c(C)c4c(c(C)c3c2c1)CN(C)C=C4	62.7% (inactive)
O=C(O)C1CCc2ccccc21 (stereo not given)	-15.2% (inactive)
C[N+]1(C)CCc2cc(O)c(O)cc2C1Cc1ccc(O)c(O)c1 (stereo not given)	-29.6% (inactive)
CCc1c(CC)c(CC)c(CC)c(CC)c1CC	-36.4% (inactive)
CCC1(CC)SC=C(C)NC1=O	12.6% (inactive)
CCOC(=O)c1cc2ccccc2cc1N=N	15% (inactive)
COc1ccc(COC(=O)Nc2ccc(Br)cc2)c(OC)c1	27.2% (inactive)
Cc1ncc(CO)c(/C=N\OCc2cccc(Cl)c2)c1O	-1.5% (inactive)
N#CCCC(CC#N)N1CCN(CCO)CC1 (stereo not given)	-18.7% (inactive)
C/C(=N\NC(=O)c1ccncc1)c1cc(Cl)ccc1Cl	4.65% (inactive)
COC(=O)/C([O-])=C(\C(=O)OC)[n+]1cc(Br)cc2ccccc21	31.6% (inactive)
CC1OC(O[C@H]2CC[C@]3(C)[C@H]4CC=C5[C@@H]6[C@@H](C)[C@H](C)CC[C@]6(C(=O)OC6OC(CO)C(O)C(O)C6O)CC[C@@]5(C(=O)O)[C@]4(C)CC[C@H]3C2(C)C)C(O)C(O)C1O (stereo not given in full)	-31.6% (inactive)
